The record followed here is ChEMBL document CHEMBL3988442, “University of Dundee, Small-Polar-MMV Screening Library” (2021).

Each structure is given as a SMILES string. Out of some 48,000 compounds screened, about 13,000 (27%) showed an effect of 50% or more. Some of the results follow.

This assay relates to Wolbachia pipientis. Briefly: Anti-Wolbachia Cell-Based Screen. It is filed as functional. Also on record: scale not given: in the data most compounds retested in dose-response had high values. The following applies: 5 µM.
`COCCCN1C(=O)CC[C@H]2CN(Cc3ncc[nH]3)CC[C@H]21`: the “Percent Effect” value is reported as -5.769%.
As to `CCc1ccc(NC(=O)CCN2CC(n3nc(C)cc3C)C2)cc1`, the “Percent Effect” value is 87.75%.
The figure for `CC(C)NC(=O)N1CC[C@@H](N(C)C)[C@@H]1Cc1ccncc1.O=C(O)C(F)(F)F.O=C(O)C(F)(F)F` is -7.431%; for `Cc1cccc(C2(O)CCN(C(=O)c3ccccn3)CC2)c1C` it is 8.443%; for `CNC(=O)[C@@]12CCO[C@@H]1CCN(Cc1ccc3c(c1)OCO3)C2.O=C(O)C(F)(F)F` it is 92.17%.
Regarding `COc1cccc2c1N(Cc1noc(C3CC3)n1)CCC2`, the “Percent Effect” value is given as -4.254%.
The figure for `CS(=O)(=O)N1CCOCC2(CN(Cc3ccsc3)CCO2)C1.O=C(O)C(F)(F)F` (stereo not given) is -5.064%; for `CN(Cc1cccc(C(F)(F)F)c1)Cc1nc(-c2cnccn2)no1` it is -14.23%.
Turning to `COc1cc(F)ccc1-c1nc2c([nH]1)c(C1CC1)nn2C`, the “Percent Effect” value amounted to 1.853%.
`CCOCC(=O)Nc1ncc(I)cc1C`: the “Percent Effect” value was -8.606%.
On to `COc1cccc(CN(C)C(=O)CN2CCN(c3nccn3C)CC2)c1`, for which the “Percent Effect” value is given as 6.217%.
The figure for `COc1ccc(S(=O)(=O)NC(=O)c2cscn2)cc1C` is -8.824%; for `Cc1cnc(N2C[C@@H]3[C@@H](C2)OCC(=O)N3CC(C)C)nc1.O=C(O)C(F)(F)F` it is -17.14%.
As for `Cn1ncc(C(=O)O)c1C(=O)Nc1nc2ccc(Br)cc2s1`, the “Percent Effect” value was 84.26%.
The figure for `COc1cccc(OCCNS(=O)(=O)Cc2ccccc2)c1` is 102.8%; for `Cc1cc(C)c(CNC(=O)N2CCC(N3CCNC3=O)CC2)c(C)c1` it is -1.308%; for `CC(=O)c1cc(CC(=O)NCc2ccc(CN(C)C)cc2)cs1` it is -9.398%.
The figure for `O=C(CCNC(=O)c1ccccc1F)NCCNc1cccnc1` is 5.027%; for `O=C(CN1CCOc2ccccc2C1)N1Cc2cnn(CCO)c2C1` it is 6.512%; for `CC(C)Cn1nnnc1SC(C(=O)NCc1cccnc1)C(C)C` (stereo not given) it is 111.1%.
As for `Cc1nn(C)c(N2CCOCC2)c1CNCc1ccc(CO)c(F)c1`, the figure is 138%; as for `O=C(O)C(F)(F)F.O=C(c1cscn1)N1CCC2(CCN(Cc3nccs3)CC2)C1`, 11.65%; as for `COCCN1C[C@H]2CCN(C(=O)Nc3ccccc3C)CC[C@H]2S1(=O)=O`, -14.97%.
As for `CCn1ccnc1CN1CCC(Oc2ccccc2F)(C(=O)O)CC1`, the “Percent Effect” value is on record as -0.1414%.
For the compound `CCOCC(O)CN1CCN(C(=O)c2cc(C)ccc2OC)CC1` (stereo not given), the “Percent Effect” value amounted to 91.25%.
As for `CC(C#N)CSc1ccccc1NCC(=O)NCc1ccccc1` (stereo not given), the figure is 17.5%; as for `CCNC(=O)CN(CC)Cc1nc2c(F)cccc2n1CC`, -0.387%.
For the compound `Cc1ccc(-c2nc(CN3CCn4c(C)nnc4C3)cs2)o1`, the “Percent Effect” value is 51.15%.
On to `Cc1nnc(-c2cccc(C#N)c2)n1C1CCCN(C(C)C)C1=O` (stereo not given), for which the “Percent Effect” value is reported as 109.2%.
For the compound `Cc1cccc(CN2CCN(C(=O)c3cnc(C)[nH]c3=O)CC2)c1`, the “Percent Effect” value was -2.506%.
As to `CCCc1noc(CN2CCN(c3nccs3)CC2)n1`, the “Percent Effect” value is 101%.
In the case of `Cc1ccc(CNC(=O)Nc2nnc(C(C)C)s2)n1C`, the “Percent Effect” value was determined as -5.821%.
The figure for `CCN1CC(C(=O)NCc2nc(C3CCCCC3)no2)CC1=O` (stereo not given) is -30.34%; for `Cc1nc(C)n(CC2CN(CCOCC(F)(F)F)CCO2)n1` (stereo not given) it is -2.106%; for `CCC(CO)NC(=O)Nc1cc(F)ccc1SCC(F)F` (stereo not given) it is 1.4%.
Consider `CCC(CC)CS(=O)(=O)NC(=O)C1CCC1`, for which the “Percent Effect” value turned out to be -17.91%.
As for `CC(C)(C)CC(=O)NC[C@H]1OC[C@@H](NCc2ccccn2)[C@@H]1O`, the figure is -12.57%; as for `O=C(c1cc[nH]n1)N1CCc2ncnc(N3CCSCC3)c2CC1`, 19.12%; as for `Cn1cc(CN2CC[C@H]3O[C@@H](C(=O)NC4CC4)CC[C@H]32)cn1.O=C(O)C(F)(F)F.O=C(O)C(F)(F)F`, 2.978%.
On to `CCn1ccnc1CN(C)C1CCCN(CCc2ccccc2)C1` (stereo not given), for which the “Percent Effect” value is 17.47%.
On to `CCCS(=O)(=O)N1CCN(c2ccnc(N3CCCC3)n2)CC1`, for which the “Percent Effect” value is 2.468%.
As for `CC1(C(=O)N2CCOCC2)CN(Cc2ccccn2)CCO1` (stereo not given), the figure is -10.18%.
As to `CN(CCC(F)(F)F)c1nc2ccccc2c(=O)[nH]1`, the “Percent Effect” value was -5.931%.
The figure for `Cc1cnn(CCNCc2ccccc2C#N)c1` is -11.13%.
In the case of `Cc1cccc(C(=O)N2CCCC2)c1NCC(=O)NC1(C#N)CCCC1`, the “Percent Effect” value is -7.992%.
The figure for `O=C(CCc1ccc(F)cc1)NS(=O)(=O)c1ccc2c(c1)OCCCO2` is 20.72%.
For `O=C(NC1CC1)N1CCC2(CC1)CC(N1CCOCC1)c1ccccc12.O=C(O)C(F)(F)F` (stereo not given), the “Percent Effect” value was 2.797%.
In the case of `COCC(=O)N1CCN2C(=O)OC[C@H]2C1`, the “Percent Effect” value is reported as -11.81%.
The figure for `CN(Cc1nnc(-c2ccco2)o1)CC1CCCN1c1cccnn1` (stereo not given) is 6.587%; for `c1cnn(CC2CN(Cc3csc(-c4ccsc4)n3)CCO2)c1` (stereo not given) it is -6.772%; for `CCS(=O)(=O)NC[C@]12COC[C@H]1CN(Cc1sccc1C)C2.O=C(O)C(F)(F)F` it is -13.08%.
The figure for `Cn1c(CN2CCCCC2)cc(=O)c(O)c1CN1CCCCC1` is 95.65%; for `CN1CCOC(CNCc2ccc(OCc3ccccn3)cc2)C1` (stereo not given) it is 111%.
In the case of `CC1(C)Cc2cc(-c3cncn3CCNC3CCS(=O)(=O)C3)ccc2O1.Cl` (stereo not given), the “Percent Effect” value is reported as 102.8%.
`COc1cc(C)nc(N2CCN(C(=O)c3ccn(C)c(=O)c3)CC2)n1`: the “Percent Effect” value came to 111.9%.
The figure for `Cc1cc(C)nc(CCNC(=O)[C@H]2CNC[C@@H](C(=O)N3CCCC3)C2)n1` is 4.192%; for `NC(=O)COCCNC(=O)Nc1sc2ccccc2c1Cl` it is 6.222%; for `CCC(CC)N(Cc1cc(=O)n(C)c(=O)n1C)C1CC1` it is -2.422%.
As for `Cc1csc(C(Cc2ccsc2)NC(=O)CN(C)Cc2cccnc2)n1.Cl` (stereo not given), the figure is 118.2%; as for `CN(C)CCN(C)C(=O)Nc1cc(F)cc(N2CCCC2)c1`, 23.94%.
In the case of `CS(=O)(=O)N[C@@H]1CN(Cc2ccccc2)C[C@@H]2CCCO[C@@H]21`, the “Percent Effect” value was -3.887%.
Consider `CNc1nc(CNC(=O)Nc2ccccc2OC(C)C)cs1`, for which the “Percent Effect” value is recorded as -5.433%.
With `CCOCCC(=O)N(Cc1ccncc1)C(C)CC` (stereo not given), the “Percent Effect” value was determined as -2.407%.
As to `CC(=O)NCCOc1cccc(Br)c1`, the “Percent Effect” value is 0.6269%.
As for `CNS(=O)(=O)CCCN1CCN(C(C)c2cccnc2)CC1` (stereo not given), the figure is 7.44%; as for `Cn1c(=O)[nH]c(=O)c2cc(C(=O)N3CCCC3C3CCCC3)cnc21` (stereo not given), 9.231%; as for `CCc1nc(COc2ccc(N(C)C(C)=O)cc2)no1`, -47.78%.
For `CCN(CC1CCOC1)C(=O)c1cc(F)ccc1N1CCN(C)CC1` (stereo not given), the “Percent Effect” value is on record as 87.35%.
For the compound `Cc1cc(CN(C)C(=O)NC(C)Cc2ccc(O)cc2)no1` (stereo not given), the “Percent Effect” value was 12.34%.
As for `CC(C)NC(=O)[C@@H]1C[C@@H](N)CN1C(=O)CCSCc1ccc(F)cc1`, the figure is -8.578%.
`O=C(CCCC1CCCC1)NS(=O)(=O)CC1CC1`: the “Percent Effect” value is 4.87%.
The figure for `N#Cc1cc(NC(=O)C2CC=CC2)ccc1N1CCC(O)CC1` is -4.254%.
As for `O=C(O)c1c[nH]c2cc(NS(=O)(=O)c3ccc(Cl)cc3F)ccc12`, the figure is 101.8%; as for `Cc1ncc2c(n1)CN(Cc1nc(-c3cccs3)no1)CC2`, 104.1%; as for `CN1CCOC(C(=O)Nc2nc(-c3ccc4c(c3)CCC4)n[nH]2)C1` (stereo not given), -12.56%.
The figure for `O=S(=O)(Cc1ccccc1F)NCCCN1CCCCC1` is -1.108%; for `O=C(CN1CCCCC1C1OCCO1)Nc1ccc(F)c(F)c1` (stereo not given) it is -7.301%.
As for `CS(=O)(=O)N1CCc2ncc(CNC(=O)C3CCC3)n2CC1`, the “Percent Effect” value is listed as 95.01%.
As for `CN1CCN(C[C@@H]2OC[C@H]3CN(CCc4ccccc4)CC[C@H]32)CC1.O=C(O)C(F)(F)F.O=C(O)C(F)(F)F.O=C(O)C(F)(F)F`, the figure is 108.2%; as for `Cc1ccccc1-n1cc(-c2ccnc(N[C@@H](CO)C(C)C)n2)cn1`, -0.1007%; as for `CN(C)[C@@H]1CO[C@H](CNC(=O)C2CCCC2)[C@H]1O`, -8.236%.
As for `CCOCc1nnc2n1CCN(Cc1c(C)noc1C)CC2.O=C(O)C(F)(F)F`, the figure is -27.85%; as for `O=C(c1ccoc1)N1CCC2(C1)CN(c1nccs1)C2`, -3.02%.
The figure for `CCOc1cccc(CN2CCCC(Nc3ccc(F)cc3)C2)c1O` (stereo not given) is -11.06%; for `CCCC(C(=O)NC1CCN(S(C)(=O)=O)CC1)n1cccc1` (stereo not given) it is -3.816%.
For the compound `Cc1nnn2c1COCC(CNCc1nccs1)C2.O=C(O)C(F)(F)F` (stereo not given), the “Percent Effect” value is given as -0.1911%.
As for `CO[C@H]1CC[C@H]2[C@H]1OCCN2Cc1ccc(F)c(F)c1.O=C(O)C(F)(F)F`, the figure is 110.9%.
Take `CCc1noc(C)c1C(=O)N1CCC(c2[nH]ncc2S(C)(=O)=O)C1` (stereo not given): the “Percent Effect” value is 111.9%.
As for `O=c1cc(Cn2cncn2)nc2n1CCCN(Cc1ccco1)C2`, the figure is -4.032%; as for `O=C(CSCC1CC1)N1CCc2[nH]nc(COc3ccccc3)c2C1`, 108.9%.
As for `Cc1ccc(NCCCNC(=O)C2CCCN(Cc3ccco3)C2)nc1` (stereo not given), the figure is -3.633%.
As for `O=C(Nc1ccccc1Cn1cncn1)C1CCN(C2CCCCC2)C1` (stereo not given), the figure is -3.545%; as for `Cc1nc(CN2CCCC(NCc3nc4ccccc4s3)C2)no1` (stereo not given), 116.1%.
`CC(C)OCCCNC(=O)NC(C)c1ccc(-n2cncn2)cc1` (stereo not given): the “Percent Effect” value turned out to be 21.75%.
The figure for `C[C@]1(O)CCN(Cc2nccs2)C[C@@H]1Oc1cccc(F)c1` is 121.8%.
